Screens deposited in PubChem by National Center for Advancing Translational Sciences (NCATS).
Hits are enriched below; roughly 12% of the tested compounds scored in any of these assays.
HP1b binding inh = inhibitors of HP1-beta chromodomain binding to methylated histone tails; AlphaScreen HP1-beta / biotin-H3K9me3 peptide binding; Potency, µM (series often up to 114 µM), hits mostly inhibitors; 0.56% of 390,000 active; note: nearly all actives have a fitted effect of over 70% in size
Target sequence (P83916 whole entry, looked up): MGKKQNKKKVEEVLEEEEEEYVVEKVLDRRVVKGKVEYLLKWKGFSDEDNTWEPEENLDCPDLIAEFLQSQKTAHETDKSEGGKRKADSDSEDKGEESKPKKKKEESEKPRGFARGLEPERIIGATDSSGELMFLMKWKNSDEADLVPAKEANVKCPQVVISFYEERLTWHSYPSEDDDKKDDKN
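HP1-beta protein (50 nM final) preincubated 30 min at room temperature with biotinylated H3(1-18)K9me3 peptide (50 nM) in PBS pH 7.4, 0.01% Tween-20, then compound added for 30 min. AlphaScreen streptavidin donor/nickel chelate acceptor beads (10 ug/mL final), 30 min dark, luminescence read.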
JMJD2A Tudor inh = JMJD2A Tudor domain (human) inhibition | O75164 | AlphaScreen JMJD2A-Tudor / H3K4me3 peptide binding | Potency, µM (series often up to 114 µM), most hits filed as inhibitors | 4.4% of 390,000 active; note: nearly all actives have a fitted effect of over 50% in size
Sfp PPTase inh = Sfp phosphopantetheinyl transferase inhibition | Q9F4F7 | Biochemical Sfp PPTase activity, qHTS | Potency, µM, usual class: inhibitors | 3.5% of 310,000 active;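 note: the enzyme is Sfp with the accession as filed and its product quenches rhodamine fluorescence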
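Step 1, compound plus 15 nM Sfp-PPTase, 15 min, room temperature. Step 2, add rhodamine-CoA (5 uM) and BHQ-2-YbbR (12.5 uM). Step 3, read 525/598 nm fluorescence at 0 and 30 min.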
G9a inh = blocks human histone lysine methyltransferase G9a | Q96KQ7 | G9a H3K9 monomethylation, AlphaScreen, 2 h | Potency, µM (titrated, usually from 102 µM), actives largely listed as inhibitors | 8.8% of 350,000 active; note: nearly all actives have a fitted effect of over 75% in size
Target sequence (Q96KQ7 913-1193 limits assumed): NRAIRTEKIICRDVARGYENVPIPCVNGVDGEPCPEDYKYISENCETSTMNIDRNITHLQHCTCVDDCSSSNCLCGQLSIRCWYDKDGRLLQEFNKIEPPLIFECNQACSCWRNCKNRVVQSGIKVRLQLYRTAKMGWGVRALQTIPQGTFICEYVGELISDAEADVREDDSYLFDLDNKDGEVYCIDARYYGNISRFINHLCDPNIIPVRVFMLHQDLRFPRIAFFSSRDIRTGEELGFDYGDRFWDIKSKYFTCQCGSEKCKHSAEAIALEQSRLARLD
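Quantitative HTS format: methyltransferase activity on a biotin-tagged H3K9 peptide is measured by AlphaScreen, using a rabbit anti-monomethyl-H3K9 antibody with streptavidin donor and anti-IgG acceptor beads. Final levels are 20 nM enzyme, 500 nM peptide, 20 uM SAM; 2 h RT.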
L3MBTL1 inh = inhibitors of human L3MBTL1; AID 485360; Potency, µM (titrated, usually from 57.1 µM), usual class: inhibitors; AlphaScreen L3MBTL1–H3K9me1 peptide binding; Q9Y468; 0.66% of 230,000 active; note: nearly all actives have a fitted effect of over 60% in size
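Displacement of a biotinylated histone H3(1-15) peptide monomethylated at Lys9 (75 nM) from L3MBTL1 (50 nM) was measured by AlphaScreen after a 30 min room-temperature compound incubation; cefsulodin titration served as intraplate control.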
BAZ2B block = inhibitors of human BAZ2B bromodomain; 4.4% of 360,000 active; Potency, µM (titrated, usually from 114 µM), most hits filed as inhibitors; Q9UIF8; AlphaScreen BAZ2B-H3K14Ac peptide displacement; note: nearly all actives have a fitted effect of over 60% in size
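Inhibition is scored as reduced AlphaScreen emission. The BAZ2B/b-H3(5-23)K14Ac complex (50 nM each) in PBS pH 7.4, 0.01% Tween-20 meets compound (up to 110 uM) for 30 min at RT before bead addition.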
Hits are given with their value; . = inactive; ? = inconclusive; / = no result shown; ! = a repeat was not active; [ ] = another dose, or the depositor's remark. Calls come from the whole dose curve; as a rule, active = well fitted curve in the direction sought with a large enough effect; inconclusive = small, poorly fitted or top-dose-only effect, or another doubt; inactive = no such curve, though single readings can be large; an effect the other way counts as inactive or inconclusive.

SMILES	HP1b binding inh	JMJD2A Tudor inh	Sfp PPTase inh	G9a inh	L3MBTL1 inh	BAZ2B block
CC1Cc2cc(S(=O)(=O)NCc3ccccc3Cl)ccc2N1C(=O)C1CCC1 (stereo not given)	.	.	/	.	/	.
C#CCOc1ccc(Cl)cc1/C=C1/C(=O)ON=C1C	.	35.5µM	50.1µM	31.6µM	/	?
NS(=O)(=O)c1ccc(NC(=S)NC2CC2)cc1	.	.	10µM	10µM	.	.
C/C=C(\C)CN1CCN(c2cc(C)ccc2C)CC1	?	5.6µM	?	1.3µM	.	.
CCCCCC(=O)/C=C/C=C\CCCCCCCC(=O)O	/	/	.	.	/	/
S=C(NCCCN1CCOCC1)Nc1ccc(N2CCOCC2)cc1	.	.	.	?	/	.
CCOc1ccc(CC(=O)Nc2c3c(nn2C(C)(C)C)CS(=O)(=O)C3)cc1	.	.	.	79.4µM	/	.
CCNC(COC(=O)c1ccc([N+](=O)[O-])cc1)C1CCCCC1 (stereo not given)	.	.	/	/	/	/
CCc1cccc(OCCCCNCCOC)c1	?	7.08µM	.	7.94µM	.	/
COc1ccc(C(=O)NCC(c2cccs2)S(=O)(=O)c2cccs2)cc1 (stereo not given)	.	.	/	.	/	.
Cc1cccc(NS(=O)(=O)c2ccc(-c3ccc(=O)[nH]n3)o2)c1	.	.	.	.	/	.
Cn1cnc2c(oc3ccccc32)c1=O	.	.	/	/	/	/
Cc1ccc(S(=O)(=O)Nc2cc(C(F)(F)F)ccc2N2CCOCC2)c(C)c1	.	.	.	50.1µM	.	.
O=C1C=CC(=O)N1c1ccc2c(c1)C(NC(=O)C(F)(F)F)c1ccccc1-2 (stereo not given)	12.6µM	7.94µM	/	/	/	/
O=C(c1ccc(Cl)c(S(=O)(=O)N2CCCC2)c1)N1CCN(c2ccccc2)CC1	?	12.6µM	.	.	.	.
CC(=O)c1cccc2c(O)c(C3=Nc4ccccc4C3=O)[nH]c12	.	45µM	40µM	?	.	25µM
N#C/C(=C\c1cccs1)C(=O)NCc1cccnc1	.	.	.	.	.	.
O=C(NCCN1C(=O)S/C(=C\c2cccnc2)C1=O)c1ccc([N+](=O)[O-])s1	.	.	/	14µM	.	.
C/C(=N\Nc1ccc([N+](=O)[O-])cc1[N+](=O)[O-])C(C)(C)C(C(=O)O)C(=O)O	.	22µM	.	?	.	?
CC1(C)S[C@@H]2[C@H](NC(=O)Cc3ccccc3)C(=O)N2[C@@H]1C(=O)O	/	/	.	.	/	/
Cc1ccc(/C=C/C(=O)N2CCN(c3ncccn3)CC2)o1	?	28µM	.	4µM	.	.
C=CCn1c(O)c(N=NC(=S)Nc2ccc(OC)cc2)c2ccccc21	?	?	.	28.2µM	?	?
Cc1ccc(S(=O)(=O)CC(=O)Nc2nnc(C(C)(C)C)s2)cc1	.	?	?	22µM	/	.
CC1=C(C)CS(=O)N(S(=O)(=O)c2ccccc2)C1 (stereo not given)	.	.	14µM	8.9µM	/	.
O=C(Cn1cnc2c(nnn2Cc2ccccc2F)c1=O)NCc1ccco1	.	.	89.1µM	/	.	.
SMILES	HP1b binding inh	JMJD2A Tudor inh	Sfp PPTase inh	G9a inh	L3MBTL1 inh	BAZ2B block
Fc1ccc(Nc2ncncc2-c2ccccc2C(F)(F)F)cc1	/	/	79µM	.[0.501 µM]	/	/
CC(=O)Nc1ccc(NC(=O)c2cccc(-c3cc4ccccc4oc3=O)c2)cc1	.	.	.	.	.	.
COc1ccc(-c2nc3ccccn3c2NCc2ccc3c(c2)OCO3)cc1	.	?	.	?	.	50µM
C[C@@H](NC(=O)[C@@H]1Cc2ccccc2CN1)C(=O)Nc1ccc2c(c1)OCO2	.	.	.	?	.	.
O=C(O)CSc1nc(-c2ccccc2)c(-c2ccccc2)[nH]1	.	?	?	50µM	.	.
O=C1CS/C(=N\C(=O)N2c3ccccc3Sc3ccccc32)N1	.	?	.	5.6µM	.	?
CCn1cc(C(=O)N(C)c2cc(C)ccc2C)c2cc(OC)c(OC)cc2c1=O	.	.	/	.	/	.
CS(=O)(=O)Nc1cccc(-c2ccc3ncnc(NC4CCNCC4)c3c2)c1	/	/	.	.[0.501 µM]	/	/
COCc1cc(CN2CCCC(C(=O)Nc3ccc(-c4ccco4)cc3)C2)ccc1OC (stereo not given)	?	?	50µM	8.9µM	/	?
O=C(CCC1N=C2c3ccccc3N=C(SCC(=O)NCc3ccco3)N2C1=O)NCc1ccco1 (stereo not given)	.	?	.	.	/	50.1µM
O=C(COc1ccccc1Cl)Nc1nnc(S(=O)(=O)N2CCCCCC2)s1	.	.	.	56µM!	.	.
CCCCN1CCc2c([nH]c3c(C)cccc23)C1=O	?	20µM	.	.	.	.
COc1ccc2[nH]cc(CCNc3cc(-c4cccc(C#N)c4)ncn3)c2c1	/	/	.	.[0.501 µM]	/	/
O=Cc1ccc(OC(=O)Cc2ccc(F)cc2)cc1	/	/	.	.[0.501 µM]	.[2.29 µM]	.
COc1ccccc1NS(=O)(=O)c1ccc(N/N=C/C=C/c2ccccc2[N+](=O)[O-])c([N+](=O)[O-])c1	.	?	.	.	.	?
